# Test results taken from PubChem BioAssay (NCATS).
# “And” between values parts separate entries of the source, which are not always exact repeats. Identical values can stand only once. Results filed as inconclusive are left out. A call without a number means that no potency is given here. A number with no mark means an inactive call. The source made the active and inactive calls. Unless noted, calls follow the shape of the dose curve; as a rule, active = well fitted curve in the direction sought with a large enough effect; inconclusive = small, poorly fitted or top-dose-only effect, or another doubt; inactive = no such curve, though single readings can be large; an effect the other way counts as inactive or inconclusive.
# Experiments:
# [1] = Primary qHTS for small molecule stabilizers of the endoplasmic reticulum resident proteome: Secreted ER Calcium Modulated Protein (SERCaMP) assay (AID 1508630); also: potency is read from the fitted curve at half-maximal effect
# Summary of the method: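 GLuc-SERCaMP-expressing SH-SY5Y cells, pretreated 16 h with compound, are challenged with thapsigargin to empty ER calcium stores; after 4 h, coelenterazine is added directly to the medium and luminescence is imaged.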
# [2] = A High-Content qHTS Against Drug Library for the Identification of Small Molecules that Inhibit DYT1 Early Onset Primary Dystonia-Associated Cell Pathology (AID 1645839; calls by dose curve; also: series mostly up to about 46 µM)
# Summary of the method: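 Readout: %pathology, the punctate EGFP-TorsinA distribution from imaging, as the primary channel and cell count as the toxicity counterscreen. HEK293 Flp-In cells expressing delE TorsinA were induced with tetracycline and treated with compound for 48 h.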
# [3] = biological target: Cytochrome P450 2D6 (Homo sapiens) (UniProt P10635); test: Cytochrome P450 family 2 subfamily D member 6 (CYP2D6) small molecule antagonists: luciferase biochemical (cell-free) qHTS assay (AID 1645840; active = well fitted curve in the direction sought with a large enough effect in the repeat runs; an effect the other way counts as inactive or inconclusive; also: nearly all actives have a fitted effect of over 55% in size; also: potency is read from the fitted curve at half-maximal effect; as to activity change, negative = inhibition: series mostly up to about 57 µM)
# Summary of the method: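 P450-Glo luminescent screen: recombinant CYP2D6 enzyme–proluciferin substrate mix preincubated with compound 10 min at room temperature, then NADPH regeneration added for 1 h at room temperature. Detection reagent added for 20 min; luciferin light read as relative luminescence units.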
# [4] = biological target: Cytochrome P450 3A4 (Homo sapiens) (UniProt P08684); test: Cytochrome P450 family 3 subfamily A member 4 (CYP3A4) small molecule antagonists: luciferase qHTS assay (AID 1645841; active = well fitted curve in the direction sought with a large enough effect in the repeat runs; an effect the other way counts as inactive or inconclusive; also: nearly all actives have a fitted effect of over 45% in size)
# Summary of the method: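 P450-Glo CYP3A4 enzyme with proluciferin substrate was preincubated with DMSO-dissolved compounds for 10 min at room temperature. NADPH regeneration solution started a 1 h reaction. Detection reagent stopped it, and luminescence was read after 20 min.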
# [5] = biological target: Cytochrome P450 2C9 (Homo sapiens) (UniProt P11712); test: Cytochrome P450 family 2 subfamily C member 9 (CYP2C9) small molecule antagonists: luciferase biochemical (cell-free) qHTS assay (AID 1645842; active = well fitted curve in the direction sought with a large enough effect in the repeat runs; an effect the other way counts as inactive or inconclusive; also: nearly all actives have a fitted effect of over 55% in size; also: potency is read from the fitted curve at half-maximal effect; as to activity change, negative = inhibition: series mostly up to about 57 µM)
# Summary of the method: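 Luminescence, after 20 min with luciferin detection reagent, reflected CYP2C9 turnover during a 1 h NADPH-driven reaction at 37C. Enzyme-substrate mix contained 0.4% bovine serum albumin and was preincubated with compound 10 min at room temperature.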
# [6] = Counterscreen qHTS for small molecule stabilizers of the endoplasmic reticulum resident proteome: GLuc-NoTag assay (AID 1508627); also: potency is read from the fitted curve at half-maximal effect;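 as to activity change, negative = inhibition: SH-SY5Y cells given compound then 100 nM thapsigargin to empty ER calcium; series mostly up to about 76 µM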
# Summary of the method: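 SH-SY5Y cells stably expressing constitutively secreted GLuc (no SERCaMP tag) were pre-incubated 5 h, treated with compound for 19 h, then 100 nM thapsigargin for 4 h at 37C; medium GLuc read by coelenterazine luminescence.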
# Papain (Carica papaya) = Papain (Carica papaya) (UniProt P00784); test: Primary qHTS assay for inhibitors of the protease papain (AID 1645873);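 also: papain turnover of Z-FR-AMC read as the AMC fluorescence gain over 10 min; series mostly up to about 50 µM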
# [7] = Confirmatory qHTS for small molecule stabilizers of the endoplasmic reticulum resident proteome: Secreted ER Calcium Modulated Protein (SERCaMP) assay (AID 1508628); also: nearly all actives have a fitted effect of over 40% in size; also: potency is read from the fitted curve at half-maximal effect
# Summary of the method: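 SH-SY5Y cells stably expressing GLuc-SERCaMP, treated 16 h with compound (primary 1.53, 7.67, 38.3 uM; confirmation 11 concentrations, up to 76.6 uM), then 100 nM thapsigargin for 4 h. Secreted Gaussia luciferase in medium read by coelenterazine luminescence.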
# [8] = Cell Viability qHTS for small molecule stabilizers of the endoplasmic reticulum resident proteome (AID 1508629); conditions: cell viability counter-screen, 100 nM thapsigargin for final 4 h;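 also: human SH-SY5Y neuroblastoma cells carrying the GLuc-SERCaMP reporter; compound exposure about 46 h in total before the viability read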
# Papain (Carica papaya), sequence (P00784 whole entry, looked up): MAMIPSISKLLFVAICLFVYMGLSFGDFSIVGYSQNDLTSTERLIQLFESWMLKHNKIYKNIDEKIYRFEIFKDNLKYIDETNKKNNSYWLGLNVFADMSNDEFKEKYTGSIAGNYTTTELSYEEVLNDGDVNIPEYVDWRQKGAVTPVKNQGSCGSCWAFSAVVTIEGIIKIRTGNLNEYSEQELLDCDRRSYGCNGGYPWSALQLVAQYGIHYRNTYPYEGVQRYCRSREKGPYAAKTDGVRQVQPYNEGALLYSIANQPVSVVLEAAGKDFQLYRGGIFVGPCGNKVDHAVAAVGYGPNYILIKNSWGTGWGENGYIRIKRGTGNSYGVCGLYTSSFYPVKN
# Cytochrome P450 2C9 (Homo sapiens), sequence (P11712 whole entry, looked up): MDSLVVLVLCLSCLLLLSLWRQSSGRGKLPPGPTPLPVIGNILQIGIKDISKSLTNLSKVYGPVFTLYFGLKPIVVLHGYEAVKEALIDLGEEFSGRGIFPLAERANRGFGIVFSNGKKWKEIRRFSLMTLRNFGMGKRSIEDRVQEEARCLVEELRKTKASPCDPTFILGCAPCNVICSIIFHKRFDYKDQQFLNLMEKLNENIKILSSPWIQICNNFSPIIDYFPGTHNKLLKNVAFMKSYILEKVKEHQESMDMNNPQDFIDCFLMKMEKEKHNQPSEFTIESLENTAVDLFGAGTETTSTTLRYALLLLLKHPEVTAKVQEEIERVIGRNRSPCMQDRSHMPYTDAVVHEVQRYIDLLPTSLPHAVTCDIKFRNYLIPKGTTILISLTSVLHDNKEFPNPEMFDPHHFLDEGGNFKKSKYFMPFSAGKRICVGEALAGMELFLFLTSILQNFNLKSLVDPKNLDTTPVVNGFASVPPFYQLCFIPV
# Cytochrome P450 3A4 (Homo sapiens), sequence (P08684 whole entry, looked up): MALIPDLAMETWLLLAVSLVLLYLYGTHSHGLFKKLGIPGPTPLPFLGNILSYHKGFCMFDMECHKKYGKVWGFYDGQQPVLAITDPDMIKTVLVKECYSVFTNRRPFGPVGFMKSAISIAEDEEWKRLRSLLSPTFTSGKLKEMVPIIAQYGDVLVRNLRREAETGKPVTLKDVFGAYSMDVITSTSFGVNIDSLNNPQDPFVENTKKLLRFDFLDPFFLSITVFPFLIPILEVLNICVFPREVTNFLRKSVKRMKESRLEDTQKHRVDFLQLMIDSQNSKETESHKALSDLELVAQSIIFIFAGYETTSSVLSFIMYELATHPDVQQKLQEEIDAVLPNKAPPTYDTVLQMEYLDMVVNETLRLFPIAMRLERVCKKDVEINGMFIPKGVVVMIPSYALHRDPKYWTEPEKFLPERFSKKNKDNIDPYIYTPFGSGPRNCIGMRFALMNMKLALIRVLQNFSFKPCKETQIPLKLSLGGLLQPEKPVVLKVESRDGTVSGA
# Cytochrome P450 2D6 (Homo sapiens), sequence (P10635 whole entry, looked up): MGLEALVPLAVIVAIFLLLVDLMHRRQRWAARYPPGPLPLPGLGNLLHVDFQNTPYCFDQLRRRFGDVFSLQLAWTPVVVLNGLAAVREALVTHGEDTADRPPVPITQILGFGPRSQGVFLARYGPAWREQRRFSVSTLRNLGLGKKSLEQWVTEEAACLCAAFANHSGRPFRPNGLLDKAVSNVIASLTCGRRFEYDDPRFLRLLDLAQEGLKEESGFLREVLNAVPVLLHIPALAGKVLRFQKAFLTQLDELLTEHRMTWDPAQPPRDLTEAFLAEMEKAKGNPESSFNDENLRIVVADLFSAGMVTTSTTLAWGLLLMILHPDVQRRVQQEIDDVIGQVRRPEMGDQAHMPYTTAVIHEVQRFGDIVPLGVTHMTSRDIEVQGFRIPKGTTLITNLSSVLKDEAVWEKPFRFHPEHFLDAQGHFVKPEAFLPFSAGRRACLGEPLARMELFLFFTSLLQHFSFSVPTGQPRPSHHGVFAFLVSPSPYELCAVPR
structure (smiles),measurement,setting,value
CC(=O)NC(Cc1ccccc1)C(=O)O (stereo unspecified),Potency,[1],inactive
same,Potency,[2],inactive
same,Potency,[3],inactive
same,outcome,[4],inactive
same,Potency,[5],inactive
CC(C(O)c1ccc(O)cc1)N1CCC(Cc2ccccc2)CC1 (stereo unspecified),Potency,[6],inactive
same,Potency,[1],inactive
same,Potency,[2],inactive
same,Potency,[5],inactive
same,Potency,Papain (Carica papaya),inactive
Cc1cc2nc3c(=O)[nH]c(=O)nc-3n(C[C@H](O)[C@H](O)[C@H](O)CO)c2cc1C,Potency,[6],inactive
same,Potency,[7],inactive
same,max response,[8],11.4%
same,Potency,[2],inactive
same,Potency,[5],inactive
CC(=O)c1ccc2c(c1)N(CCCN(C)C)c1ccccc1S2,Potency,[6],inactive
same,Potency,[7],25.1 µM (active)
same,max response,[8],-6.13%
same,Potency,[3],436 nM (active)
same,Potency,[5],inactive
same,Potency,Papain (Carica papaya),inactive
Cc1ccc2nc(N)[nH]c(=O)c2c1Sc1ccncc1,Potency,[1],inactive
same,Potency,[2],inactive
same,Potency,[3],7.76 µM (active) and 10.7 µM (active)
Nc1ccc(S(=O)(=O)Nc2ccc(Cl)nn2)cc1,Potency,[1],inactive
same,Potency,[2],inactive
same,Potency,[3],inactive
CCCCCCCCCCCCCCCC(=O)NCCO,Potency,[6],inactive
same,Potency,[1],inactive
same,Potency,[2],inactive
CN1CCCCC1CCN1c2ccccc2Sc2ccc(S(C)=O)cc21 (stereo unspecified),Potency,[6],inactive
same,Potency,[7],12.6 µM (active)
same,max response,[8],-1.8%
same,Potency,[3],21.9 nM (active)
same,Potency,[5],inactive
CCN(CC)CCOC(=O)C1(C2CCCCC2)CCCCC1,Potency,[6],inactive
same,Potency,[7],inactive
same,max response,[8],-2.82%
same,Potency,[1],inactive
same,Potency,[2],inactive
same,Potency,Papain (Carica papaya),inactive
Cc1cccc(Nc2cc(Cl)nc(SCC(=O)O)n2)c1C,Potency,[1],inactive
same,Potency,[2],inactive
same,Potency,[3],inactive
CN(C)CCCN1c2ccccc2CCc2ccccc21,Potency,[6],inactive
same,Potency,[5],inactive
COc1cc(C)c(Cc2cnc(N)nc2N)cc1OC,Potency,[6],inactive
same,max response,[8],8.8%
same,Potency,[3],inactive
same,Potency,[5],inactive
Cc1c(O)cccc1C(=O)N[C@@H](CSc1ccccc1)[C@H](O)CN1C[C@H]2CCCC[C@H]2C[C@H]1C(=O)NC(C)(C)C,Potency,[7],11.2 µM (active)
same,max response,[8],7.19%
same,Potency,[3],3470 nM (active)
same,Potency,[5],15.5 µM (active)
same,Potency,Papain (Carica papaya),inactive
CCOC(CN1CCN(CC(C)C(=O)c2ccccc2)CC1)c1ccccc1 (stereo unspecified),Potency,[1],inactive
same,Potency,[2],inactive
same,Potency,[3],95.2 nM (active)
c1ccc(CN(CC2=NCCN2)c2ccccc2)cc1,Potency,[1],inactive
same,Potency,[2],inactive
same,Potency,[3],1740 nM (active)
OCc1cc(C(O)CNCCCCCCOCCCCc2ccccc2)ccc1O (stereo unspecified),Potency,[1],inactive
O=C1N=C(O)CN1/N=C/c1ccc(-c2ccc([N+](=O)[O-])cc2)o1,Potency,[6],inactive
same,max response,[8],30.6%
same,Potency,[1],14.1 µM (active)
same,Potency,[2],inactive
same,Potency,[3],inactive
same,Potency,Papain (Carica papaya),inactive
O=c1cc(CO)occ1O,Potency,[6],inactive
same,Potency,[7],inactive
same,max response,[8],8.05%
same,Potency,[3],inactive
same,Potency,[5],inactive
OC[C@H]1O[C@@H](O[C@@H]2[C@@H](CO)O[C@](O)(CO)[C@H]2O)[C@H](O)[C@@H](O)[C@H]1O,Potency,[1],inactive
same,Potency,[2],inactive
same,Potency,[3],inactive
NC(=O)NNc1ccccc1,Potency,[1],inactive
O=C(O)c1ccccn1,Potency,[1],inactive
same,Potency,[2],inactive
C/C(=C(\CCOP(=O)(O)O)SC(=O)c1ccccc1)N(C=O)Cc1cnc(C)nc1N,"activity change, negative = inhibition",[1],-22.1% [at 3.88 µM]
same,"% pathology change, negative = correction",[2],-4.46% [at 4.63 µM]
CSc1ccc2c(c1)N(CCC1CCCCN1C)c1ccccc1S2 (stereo unspecified),Potency,[6],50.1 µM (active)
same,Potency,[5],inactive
same,Potency,Papain (Carica papaya),inactive
OCC(O)CN1CCN(c2ccccc2)CC1 (stereo unspecified),Potency,[1],inactive
same,Potency,[2],inactive
same,Potency,[3],inactive
same,outcome,[4],inactive
same,Potency,[5],inactive
O=C(O)c1ccccc1O,Potency,[1],inactive
same,Potency,[2],inactive
COc1ccc(Cl)cc1C(=O)NCCc1ccc(S(=O)(=O)NC(=O)NC2CCCCC2)cc1,Potency,[1],inactive
same,Potency,[2],inactive
CCOc1nc2cccc(C(=O)O)c2n1Cc1ccc(-c2ccccc2-c2nn[nH]n2)cc1,Potency,[1],inactive
same,Potency,[2],inactive
NC1[C@H]2CN(c3nc4c(cc3F)c(=O)c(C(=O)O)cn4-c3ccc(F)cc3F)C[C@@H]12 (stereo partly specified),Potency,[6],inactive
same,Potency,[3],inactive
same,Potency,[5],inactive
CN(C)CCC=C1c2ccccc2CCc2ccccc21,Potency,[7],inactive
same,Potency,[3],5.49 µM (active) and 9.52 µM (active)
same,Potency,[5],inactive
same,Potency,Papain (Carica papaya),inactive
C=CCn1c(=O)n([C@@H]2O[C@H](CO)[C@@H](O)[C@H]2O)c2nc(N)[nH]c(=O)c21,Potency,[6],inactive
same,Potency,[7],inactive
same,Potency,[2],inactive
same,Potency,[3],inactive
same,Potency,[5],inactive
Cn1cc[nH]c1=S,Potency,[1],inactive
same,Potency,[2],inactive
same,Potency,[3],inactive
same,Potency,[5],inactive
NC(=O)NC(=O)Cc1ccccc1,Potency,[1],inactive
same,Potency,[2],inactive
same,Potency,[3],inactive
same,Potency,[5],inactive
O=C1NS(=O)(=O)c2ccccc21,Potency,[1],inactive
same,Potency,[2],inactive
same,Potency,[3],inactive
same,Potency,[5],inactive
Cc1cc(CC(=O)O)n(C)c1C(=O)c1ccc(Cl)cc1,Potency,[1],inactive
same,Potency,[2],inactive
same,Potency,[3],inactive
same,Potency,[5],inactive
Cc1cc(O)cc2c1O[C@](C)(CCC[C@H](C)CCC[C@H](C)CCCC(C)C)CC2,Potency,[1],inactive
same,Potency,[2],inactive
same,Potency,[3],inactive
same,Potency,[5],inactive
CN(N=O)C(=O)N[C@@H]1[C@@H](O)[C@H](O)[C@@H](CO)O[C@@H]1O,Potency,[1],inactive
same,Potency,[2],inactive
same,Potency,[3],inactive
same,outcome,[4],inactive
same,Potency,[5],inactive
O=S(=O)(O)c1cc(I)c(O)c2ncccc12,Potency,[1],inactive
same,Potency,[2],inactive
same,Potency,[3],inactive
same,Potency,[5],inactive
